# A selection: hits, their analogues and other compounds. The true share with any hit is near 3.7%.
# GALK inhibitor = inhibits human galactokinase; recombinant GALK, Kinase-Glo ATP luminescence, 1 h; P51570; AID 1347072; 44,000 tested, under 10 active; Potency, µM (series often up to 57.5 µM), hits mostly inhibitors
#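 Reactions with and without enzyme served as controls. GALK at 5 nM phosphorylates 100 uM galactose using 35 uM ATP (HEPES pH 8.0, Mg2+) for 1 h at RT, with luminescence read 10 min after adding Kinase-Glo Plus.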
# GPR32 ag = GPR32 (DRV1) agonism, beta-arrestin recruitment | CHO-K1 GPR32 beta-arrestin PathHunter luminescence, 90 min; zero percent set by DMSO-only wells | activation, % at 76.9 µM | 2.5% of 48,000 active | AID 1346428;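 active means activation of at least 60% and not above a set upper limit, about 1 call in 100 departs from these limits; inconclusive means activation of 40% to 60%, or above that upper limit; inactive means activation under 40%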
#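 Engineered CHO-K1 line co-expressing GPR32-ProLink and EA-beta-arrestin. Compound treatment lasted 90 min at 37 °C. Luminescence was recorded after 1 h with substrate at ambient temperature, relative to DMSO basal wells.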
# HTT promoter inh = inhibits huntingtin promoter activity; HEK293 HTT promoter firefly luciferase reporter, 24 h; Potency, µM (doses to about 57.5 µM), actives largely listed as inhibitors; 0.93% of 48,000 active; further: nearly all actives have a fitted effect of over 50% in size
#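 HEK293 cells carrying firefly luciferase reporters were seeded at 2,500 per well in Opti-MEM and cultured for 24 h. They were then treated with compounds at up to 57.5 uM final for 24 h at 37 degrees C before Dual-Glo luminescence readout.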
# TSG101-PTAP inh = inhibitors of HIV-1 PTAP binding to human TSG101, validation. Q99816. Fluorescence polarization, FITC-PTAP peptide/Tsg101, 20 min. Potency, µM (series often up to 115 µM), most hits filed as inhibitors. 44,000 tested, under 10 active
# Target sequence (Q99816 whole entry, looked up): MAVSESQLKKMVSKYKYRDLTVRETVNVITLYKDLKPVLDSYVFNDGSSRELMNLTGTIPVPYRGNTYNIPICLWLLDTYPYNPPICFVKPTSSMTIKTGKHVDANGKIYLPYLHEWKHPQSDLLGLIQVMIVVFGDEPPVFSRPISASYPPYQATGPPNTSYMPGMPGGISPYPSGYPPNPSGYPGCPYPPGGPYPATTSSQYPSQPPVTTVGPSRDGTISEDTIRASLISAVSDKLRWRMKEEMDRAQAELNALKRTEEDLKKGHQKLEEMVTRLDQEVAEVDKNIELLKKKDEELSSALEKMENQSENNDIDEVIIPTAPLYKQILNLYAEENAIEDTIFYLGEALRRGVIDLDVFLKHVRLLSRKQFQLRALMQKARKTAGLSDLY
#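 Fluorescence polarization: Tsg101 binding domain (10 uM final) in 10 mM HEPES pH 7.5, 0.15 M NaCl, 0.01% Tween 20, 3 mM EDTA, 0.1 mM TCEP; compounds pinned; FITC-PTAP peptide 50 nM final; 20 min, r.t.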
# B2AR arrestin ag = ADRB2 beta-arrestin recruitment | P07550 | HTLA Tango cells, beta-arrestin recruitment, luciferase luminescence, 18 h | Potency, µM (doses to about 46.1 µM), usual class: activators | 44,000 tested, under 10 active | AID 1347077
#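 Tango cell line, 1% FBS DMEM; cpd titration up to 46 microM; 18 hr, 37 degrees C, 5% CO2. Luciferin/ATP substrate mix added, 15 min RT, luminescence. %Activity, CRC fitting, curve-class categorization.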
# HTT-AS act = activators of huntingtin-antisense promoter activity; Potency, µM (series often up to 57.5 µM), most hits filed as activators; HEK293 HTT-AS promoter firefly luciferase reporter, 24 h; response scale: percent change from vehicle, -100% = no light; 0.24% of 48,000 active; further: nearly all actives have a fitted effect of over 55% in size
#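 HEK293 Fluc reporter, 2,500 cells/well, 24 h pre-culture; cpds up to 57.5 uM final, 24 h 37 degrees C; Dual-Glo, 10 min RT; normalized vehicle = 0%, zero RLU = -100%.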
# A number is an active result; i = inactive; ? = inconclusive; nt = not tested or not shown; [ ] = another dose, or the depositor's remark. Unless noted, the call rests on the fitted dose curve; in most records, active means well fitted curve in the direction sought with a large enough effect; inconclusive means small, poorly fitted or top-dose-only effect, or another doubt; inactive means no such curve, though single readings can be large; an effect the other way counts as inactive or inconclusive.
SMILES,GALK inhibitor,GPR32 ag,HTT promoter inh,TSG101-PTAP inh,B2AR arrestin ag,HTT-AS act
CCc1ccc(CNCc2c(C(=O)O)n(Cc3cccc(F)c3)c3cc(OC)ccc23)cc1,i,109,?,i,i,i
O=c1[nH]c(=O)n([C@H]2C[C@@H](O)[C@@H](CO)O2)cc1C(F)(F)F,nt,nt,i,nt,nt,i
C=C1C(=C/C=C2\CCC[C@]3(C)[C@@H]([C@H](C)/C=C/[C@@H](O)C4CC4)CC[C@@H]23)C[C@@H](O)C[C@@H]1O,nt,107,i,nt,nt,i
CCc1ccc(CNCc2c(C(=O)O)n(Cc3ccc(C)cc3)c3cc(C)ccc23)cc1,i,i,?,i,i,i
O=C(Cn1c(=O)oc2cc(S(=O)(=O)NC3CCCC3)ccc21)Nc1ccc(F)c(F)c1,i,91,?,i,i,i
CC1=C(C(=O)Nc2ccc(C)cc2)C(c2ccc(Cl)cc2)n2nnnc2N1 (stereo not drawn),i,i,i,i,i,i
Cc1cccc(-n2ncc3c(NC4CCCC4)ncnc32)c1,i,114,i,i,i,?
Cc1nc2cccnc2n1-c1cccc(C(=O)N2CCN(c3ccc(Cl)cc3)CC2)c1,i,i,10µM,i,i,i
COc1cc(S(=O)(=O)NCCc2c(C)[nH]c3ccccc23)c(C)cc1C,i,78,i,i,i,i
Cc1ccc(S(=O)(=O)N2CCCC2C(=O)Nc2ccc(Br)cc2)cc1 (stereo not drawn),i,i,31.6µM,i,i,i
Cc1ccc(O)c(NC(=O)c2ccc(Br)c(S(=O)(=O)N3CCCCC3)c2)c1,i,i,20µM,i,i,i
NC(=O)c1nc(Nc2ccccc2)sc1NC(=O)c1c(F)cccc1F,i,i,i,i,i,?
COc1ccc2c(CNCCc3ccc(SC)cc3)c(C(=O)O)n(Cc3ccc(F)cc3)c2c1,i,115,?,i,i,i
COc1ccc(NS(=O)(=O)c2ccc3c(c2)CCN3C(=O)C2CC2)cc1OC,i,i,3.98µM,i,i,i
O=C(CC(c1cccs1)N1Cc2ccccc2C1=O)Nc1cccc(F)c1 (stereo not drawn),i,61,?,i,i,i
Cc1cccc(NS(=O)(=O)c2ccc(-n3cccn3)cc2)c1C,i,73,?,i,i,i
Cc1ccc(Nc2nc(C(N)=O)c(NC(=O)c3ccccc3Br)s2)cc1,i,61,i,i,i,i
CN1CCN(C2=Nc3ccccc3Oc3ccc(Cl)cc32)CC1,nt,i,i,nt,nt,i
Cc1cn2c(-c3cn[nH]c3)cnc2c(Nc2ccc(C(=O)N3CCNCC3)cc2F)n1,nt,nt,?,nt,nt,i
CCOC(=O)c1cccc(NC(=O)CSc2nc3cc4ccccc4cc3[nH]2)c1,i,114,i,i,i,i[11.5 µM]
C[C@@H](O[C@H]1OCCN(Cc2n[nH]c(=O)[nH]2)[C@H]1c1ccc(F)cc1)c1cc(C(F)(F)F)cc(C(F)(F)F)c1,nt,i,i,nt,nt,i
CON(C)C(=O)N1N=C(c2cc(F)ccc2F)S[C@]1(CCCN)c1ccccc1,nt,nt,i,nt,nt,i
CCC1=C(c2ccc(C)cc2)S(=O)(=O)N=C1N1CCC(C(=O)NCCc2ccc(Cl)cc2)CC1,i,i,20µM,i,i,i
CCc1ccc(OCC(=O)NCc2nc(-c3cccc(C)c3)no2)c(Br)c1,i,i,i,i,i,i
CCc1cccc2c(CCO)c[nH]c12,nt,i,i,nt,nt,i
SMILES,GALK inhibitor,GPR32 ag,HTT promoter inh,TSG101-PTAP inh,B2AR arrestin ag,HTT-AS act
COc1ccc(Br)cc1C(=O)Nc1nc2ccc(F)cc2s1,i,i,i,i,i,1.8µM
COc1ccccc1N1CCN(c2ncc3c(n2)CCN(Cc2ccccc2F)C3)CC1,i,i,i,i,i,i
COCCN1C(=O)c2[nH]nc(-c3c(C)cc(C)cc3O)c2C1c1cccc(O)c1 (stereo not drawn),i,85,?,i,i,i
Cc1ccc(CNc2nccn(-c3cc(C)cc(C)c3)c2=O)cc1,i,i,?,i,i,i
N#Cc1ccc(-c2cccs2)nc1SCC(=O)Nc1cccc(C(F)(F)F)c1,i,82,i,i,i,i
COc1ccc(S(=O)(=O)N2CCC(n3c(C)nc4cccnc43)CC2)cc1Cl,i,70.1,nt,i,i,nt
O=C1CC2(CCCC2)CC(=O)N1,nt,65.4,i,nt,nt,i
Cc1ccc(CNC(=O)CSc2n[nH]c(-c3ccc(F)cc3)n2)cc1,i,i,i,i,i,i
Cc1ccc(C)c(NS(=O)(=O)c2ccc3c(c2)CCCN3C(=O)C2CCC2)c1,i,i,?,i,i,i
COc1cccc(NC(=O)CSc2nnc(-c3cccs3)o2)c1,i,i,i,i,i,?
COC(=O)c1ccc2c(C(=Nc3ccc(N(C)C(=O)CN4CCN(C)CC4)cc3)c3ccccc3)c(O)[nH]c2c1,nt,nt,?,nt,nt,i
CC(=O)c1ccc(N2CCN(c3ncnc4onc(C)c34)CC2)cc1,i,i,4.5µM,i,i,i
COc1cc2c(cc1NC(=O)C(C)Oc1ccccc1)oc1ccccc12 (stereo not drawn),i,i,i,i,i,4µM
COC(=O)c1cc(Cl)ccc1OC,nt,i,i,nt,nt,i
CC(NC(=O)c1cc2sccc2n1Cc1ccc(F)cc1)c1ccccc1 (stereo not drawn),i,100,i,i,i,i
CC(C)(C)c1nc2c3cc[nH]c(=O)c3c3cc(F)ccc3c2[nH]1,nt,nt,i,nt,nt,i
CCc1nnc(NC(=O)c2nc(SCc3ccccc3C)ncc2Cl)s1,i,i,i,i,i,i
C[C@@]1(C(=O)Nc2ccc(F)nc2)CCCN1c1nc(Nc2cc(C3CC3)[nH]n2)c2cccn2n1,nt,nt,?,nt,nt,i
COc1cc2c(cc1NC(=O)COc1ccc(Br)cc1)oc1ccccc12,i,i,i[11.5 µM],i,i,?
CCOc1cccc(-c2nc3ccccc3c(=O)o2)c1,i,80,i,i,i,i
O=C1CCCC2=C1C(c1[nH]ncc1Cl)N=C(Nc1nc3ccccc3o1)N2 (stereo not drawn),nt,nt,i,nt,nt,i
Cc1ccc2nc(-c3ccc(Cl)s3)c(Nc3ccc4c(c3)OCCO4)n2c1,i,i,i,i,i,4.5µM
CCCCCCCCCCCCCC(=O)N[C@H](CO)[C@H](O)c1ccc([N+](=O)[O-])cc1,nt,nt,i,nt,nt,i
CN(C)CCOc1cc(-c2cn[nH]c2)ccc1NC(=O)C1COc2ccccc2O1 (stereo not drawn),nt,nt,i,nt,nt,i
CCc1cccc(C)c1Nc1c(-c2cccc(O)c2)nc2cnccn12,i,?,i,i,i,i
O=C(O)C1(Cc2cccc(Nc3nccs3)n2)CCC(Oc2cccc(Cl)c2F)CC1 (stereo not drawn),nt,nt,i,nt,nt,i

# From PubChem BioAssay
